Data published in PubChem BioAssay AID2384 (Southern Research Specialized Biocontainment Screening …, 2010).
The whole screen tested about 2,300 compounds, of which about 1,100 (48%) were called active. The rule behind the calls is not given here. The set was probably picked from earlier hits. The list shows a part of the results. Entries with a potency or affinity are not part of this list.

test: inhibitors in S. typhi counter-screen strain, dose response, counter-screen for PhoP regulon inhibitor project, fluorescence, 4 h (AID 2384); conditions: S. typhi GFP reporter counter-screen; series mostly up to 150 µM

Compound | inhibition
Cc1cc(C)c(CSc2ncnc3nc[nH]c23)c(C)c1 | inactive
O=C(c1ccco1)N1CCCN(Cc2nc(-c3ccc4c(c3)OCO4)no2)CC1 | inactive
OCn1ncn(-c2ccccc2)c1=S | inactive
CCN(CC)/C(N)=N/c1nc(C)cc(C)n1 | inactive
Cc1cc(C)c2nc(/N=C(\N)NC(=O)c3ccccc3)nc(C)c2c1 | inactive
COc1ccc(OC)c(NC(=O)CSc2nnc3ccc(-c4ccncc4)nn23)c1 | inactive
O=C(NCc1ccccc1)N[C@@H](Cc1c[nH]c2ccccc12)C(=O)O | inactive
O=c1ccn(CCc2c[nH]c3ccccc23)c2c1CCCC2 | inactive
CN(C)C(=O)CC12CC3CC(C1)CC(CC(=O)N(C)C)(C3)C2 | inactive
O=C(Cn1[nH]c(=O)c2ccccc2c1=O)Nc1ccc(-c2nnc3n2CCCCC3)cc1 | inactive
Cc1cc(Cl)ccc1OCC(=O)Nc1nc(-c2cccnc2)cs1 | inactive
CCOC(=O)C1CCCN(C/C(O)=C(\C#N)c2nc(-c3ccccc3)cs2)C1 (configuration not stated) | inactive
O=C1C2C3C=CC(CC3)C2C(=O)N1/N=C/c1ccc(O)cc1 (configuration not stated) | inactive
Cc1cccc(NC(=O)c2sc3nc(-c4ccccc4)cn3c2C)n1 | inactive
O=C(Nc1ccc(N2CCOCC2)c(Cl)c1)c1ccc(-n2cnnc2)cc1 | inactive
CCOC(=O)C1=C(C)NC(=O)NC1c1ccc(NC(C)=O)cc1 (configuration not stated) | inactive
CSC1=NC2(C)CCCCC2C12C=CC(=O)C=C2 (configuration not stated) | inactive
Nc1cncc(C(=O)O)c1 | inactive
CC1CCCC(NC(=O)COC(=O)CCSc2ccccc2)C1C (configuration not stated) | inactive
Cc1cccc(NC(=O)CSc2nc3c([nH]c4ccccc43)c(=O)n2C)c1 | inactive
CC(C)OCCCn1c(=S)[nH]c2cc3c(cc2c1=O)OCO3 | inactive
CCS(=O)(=O)N1CCC(C(=O)NCc2cc(OC)ccc2OC)CC1 | inactive
CC(C)c1ccc(N(C(=O)C(F)(F)F)C(C(=O)NC2CCCCC2)c2ccncc2)cc1 (configuration not stated) | inactive

Compound | inhibition
COc1ccc(NC(=O)CCNS(=O)(=O)c2cccc3nonc23)cc1 | inactive
COc1ccc(N2CCN(c3cc(C)c4ccc(O)cc4n3)CC2)cc1 | inactive
N=c1ccccn1CC(O)COc1ccccc1 (configuration not stated) | inactive
CSc1nc2cc(Oc3cccc(Cl)c3Cl)c(Cl)cc2[nH]1 | inactive
Clc1ccc2nc(N3CCCCC3)[nH]c2c1 | inactive
CC(=O)c1c(C)[nH]c(C(=O)CSc2nnc(-c3ccc(Cl)cc3)n2CC2CCCO2)c1C (configuration not stated) | inactive
O=C(NC(O)C(=O)c1ccccc1)c1ccc(F)cc1 (configuration not stated) | inactive
Clc1ccc2c(c1)c1cc(Cl)ccc1n2CN1CCOCC1 | inactive
CC(C)C(NC(=O)c1ccc(Cl)cc1)C(=O)NCC1CCCO1 (configuration not stated) | inactive
CC(=O)N(CCC1(c2ccc(C)cc2)CCOC(C(C)C)C1)Cc1ccco1 (configuration not stated) | inactive
c1cc(N2CCCC2)ccc1C(c1nnnn1C1CCCCC1)N1CCOCC1 (configuration not stated) | inactive
O=C(NC(=S)Nc1ccc(S(=O)(=O)Nc2nccs2)cc1)c1cccnc1 | inactive
COc1nccnc1NS(=O)(=O)c1ccc(NC(=S)NC(=O)c2cccnc2)cc1 | inactive
C=C(C)COc1ccc2c(C)c(CCC(=O)NC3CC3)c(=O)oc2c1 | inactive
O=C(c1ccccc1)N1CCN(c2ccc([N+](=O)[O-])c(NCc3ccco3)c2)CC1 | inactive
O=C1C(Cl)=C(NCc2cccnc2)C(=O)c2ccccc21 | inactive
CCCC(=O)Nc1c2c(nn1-c1ccc(C)cc1C)CSC2 | inactive
NC(N)=NC(N)=Nc1cccc2ccccc12 | inactive
Cc1c(C(=O)O)oc2c3c(ccc12)OCCO3 | inactive
Cc1ccnc(NS(=O)(=O)c2ccc(N=CC3=C(O)CC(C)(C)CC3=O)cc2)n1 | inactive
N#Cc1nc(Cc2cccc3ccccc23)oc1NCCCN1CCOCC1 | inactive
N#Cc1nc(Cc2ccccc2)oc1NCCN1CCOCC1 | inactive
CCCNC(=O)COc1ncnc2sc(C)c(C)c12 | inactive

Compound | inhibition
COc1ccc(-n2cnc3c(sc4nc(N5CCOCC5)c5c(c43)CCCC5)c2=O)cc1 | inactive
Cc1cc(=O)oc2c(CN(C)Cc3ccccc3)c(O)ccc12 | inactive
CC(C)(C)NC(=O)c1ccc2c3c(cccc13)CC2 | inactive
Cc1ccc(C(=O)N2C(=S)C(c3ccc(F)cc3)=NC23CCN(C)CC3)cc1 | inactive
COC(=O)c1ccc(C)c(NC(=O)CN2C(=O)c3ccccc3S2(=O)=O)c1 | inactive
CC(C)(C)Nc1nc(-c2ccccn2)nc2ccccc12 | inactive
COC(=O)c1ccccc1NC(=O)CSc1ncn[nH]1 | inactive
O=C1Nc2ccccc2C1=Nc1ccc(S(=O)(=O)Nc2nccs2)cc1 | inactive
Cc1ccc(-c2nc(C(=O)NCCCN(C)C)cc3c2[nH]c2ccccc23)cc1 | inactive
CCc1nc(C)ccc1OCC(=O)NCCCN(C)C | inactive
Oc1ccc(C=Nc2ccc3ncccc3c2)c(O)c1 | inactive
Cc1ccc(C2CC(=O)NC(SCCC(C)C)=C2C#N)cc1 (configuration not stated) | inactive
C=CCN1C(=O)C(O)(CC(=O)c2c(C)n[nH]c2C)c2cc(Br)ccc21 (configuration not stated) | inactive
Cc1cc[n+](CC(=O)c2ccc(NC(=O)c3ccccc3)cc2)cc1 | inactive
CCc1ccc2c(c1)CCCN2C(=O)c1ccccc1C(=O)O | inactive
COc1ccc2c(c1)cc1n2CCN=C1N | inactive
COc1c(N2CCN(C(=S)NCc3ccccc3)C(C)C2)c(F)cc2c(=O)c(C(=O)O)cn(C3CC3)c12 (configuration not stated) | inactive
CCCC(=O)c1c(NC)cc(C)oc1=O | inactive
Cc1c(-c2ccccc2)[n+](=O)c2c(n1[O-])CCCC2 | inactive
O=C(Nc1ccc(F)cc1)C1CCC(CNc2c(N3CCCCC3)c(=O)c2=O)CC1 (configuration not stated) | inactive
Nc1nc(N2CCN(c3ccccn3)CC2)nc2ccccc12 | inactive
Cc1ccc(Cn2c(=N)c(C(=O)NCCN3CCOCC3)cc3c(=O)n4ccccc4nc32)cc1 | inactive
CCOc1ccccc1NC(=O)CSc1nc(N)c(C#N)cc1C#N | inactive

Compound | inhibition
CN1CCc2nc(SCC(=O)Nc3cccc(F)c3)c(C#N)c(-c3cccs3)c2C1 | inactive
COCCn1c(SCC(=O)Nc2nnc(C)s2)nnc1-c1c[nH]c2ccccc12 | inactive
N#CCCn1ncc2ccccc21 | inactive
C=CCOC(=O)C1=C(C)NC2(O)c3ccccc3C(=O)C12O (configuration not stated) | inactive
COC(=O)c1ccc(Cn2cnc3ccccc3c2=O)cc1 | inactive
N#C/C(=C\c1ccc[nH]1)C(=O)NC1CC1 | inactive
O=c1c2ccccc2nc2n1CCc1c-2[nH]c2ccccc12 | inactive
CC1(C)Oc2ccc3ccc(=O)oc3c2/C(=C/NCCN/C=C2\C(=O)C(C)(C)Oc3ccc4ccc(=O)oc4c32)C1=O | inactive
Cn1nnnc1SCC(=O)Nc1ccccc1-c1ccccc1 | inactive
CC1CCN(C(=O)CSc2nnc(Cc3cc(=O)[nH]c(=O)[nH]3)n2-c2ccc(Cl)cc2)CC1 | inactive
Cn1c(CCN2CCN(c3ccccn3)CC2)nc2cc(NC(=O)COc3ccccc3)ccc21 | inactive
CCOC(=O)N1CCC(=NNc2ccnc3cc(Cl)ccc23)CC1 | inactive
O=C(c1ccc2c(c1)[nH]c(=S)n1c3ccccc3nc21)N1CCN(c2cccc(Cl)c2)CC1 | inactive
O=C(CSc1ccccn1)N/N=C/c1c[nH]c2ccccc12 | inactive
COC(=O)CC1C(=O)NCCN1C(=O)CSc1nc2ccc([N+](=O)[O-])cc2s1 (configuration not stated) | inactive
C(=N\Nc1nc2ccccc2[nH]1)/c1ccc2ncccc2c1 | inactive
Cn1cnnc1SCC(=O)Nc1ccc2nc(SCc3ccccc3)sc2c1 | inactive
CCN1C(=O)N/C(=C/c2cc(C)n(Cc3ccccc3)c2C)C1=O | inactive
Cc1cccc(OCC(=O)Nc2nonc2NC(=O)COc2cccc(C)c2)c1 | inactive
CC(=O)Nc1ccc(NC(=O)CSc2ccc(-c3ccco3)nn2)cc1 | inactive
O=C(c1cc2c(s1)-c1ccccc1S(=O)(=O)C2)N1CCN(Cc2ccccc2)CC1 | inactive
CN1CCN(c2ccccc2NC(=O)c2sc3ccccc3c2Cl)CC1 | inactive
Cc1cc(C=O)c(O)cc1O | inactive

Compound | inhibition
O=C(NCc1ccccc1)c1ccc(CNc2c(N3CCCC3)c(=O)c2=O)cc1 | inactive
COc1ccc(NC(=O)Cn2c(=O)oc3cc(S(=O)(=O)N4CCCC4)ccc32)c(OC)c1 | inactive
CCOC(=O)c1cnn2c1[nH]c(=O)c1ccccc12 | inactive
NC1=NC(c2cccc(O)c2)n2c(nc3ccccc32)N1 (configuration not stated) | inactive
NC1=NC2(CCCCC2)n2c(nc3ccccc32)N1 | inactive
NC(=O)c1cc(S(=O)(=O)Nc2cccc(F)c2)co1 | inactive
COC(=O)c1cc2nc(-c3ccccc3)cc(C)n2n1 | inactive
CNc1ccc(SC#N)cc1 | inactive
CCOC(=O)Cc1nn(C)c(=O)c2ccccc12 | inactive
O=S1(=O)CC=C(CSc2nc3ccccc3[nH]2)C1 | inactive
CC(=O)N1CSCC1C(=O)N1CCN(c2ccc(N3CCOCC3)nn2)CC1 (configuration not stated) | inactive
CCOC(=O)C(NC(C)=O)(Nc1cccc(F)c1)C(F)(F)F (configuration not stated) | inactive
O=C(NC1(C(F)(F)F)C(=O)Nc2c1c(=O)[nH]c(=O)n2-c1ccccc1)c1ccncc1 (configuration not stated) | inactive
C=CCn1c(C)c(C(C)=O)c(N2CCCC2)nc1=S | inactive
NC(=O)CN1N=C(c2cc(Cl)sc2Cl)CSC1=O | inactive
COCCN1CC(=O)N2C(c3cccc(OC)c3)c3[nH]c4ccccc4c3C[C@H]2C1=O (some centres not stated) | inactive
N=c1c(C(=O)NCC2CCCO2)cc2c(=O)n3ccccc3nc2n1Cc1ccc(Cl)cc1 (configuration not stated) | inactive
COc1ccc(C)cc1NC(=O)C1CCN(S(=O)(=O)c2c(C)noc2C)CC1 | inactive
COc1cccc(C(c2c(C)[nH]n(-c3ccccc3)c2=O)c2c(C)[nH]n(-c3ccccc3)c2=O)c1O | inactive
CCOc1ccccc1-c1cc(-c2ccccc2)nc2c1c(=O)n(C)c(=O)n2C | inactive
